2 compounds from PubChem BioAssay AID720712 (NMMLSC, 2013) can be followed below.

The source made the active and inactive calls.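 Rule for the calls: active = EC50 at most 10 µM with response changing by at least 30 points across doses, from an acceptable curve fit; inactive = the rest.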

The experiment deals with Cell division control protein 42 homolog (Homo sapiens) (UniProt P60953). The experiment can be described thus: Cdc42 wildtype GTP-binding inhibitors, late-stage follow-up, mechanism study for Ras-family GTPase inhibitor project, biochemical, compound preincubation comparison, flow cytometry beads, Bodipy-FL-GTP (AID 720712). The settings on record: GST-Cdc42 beads, EDTA, protocol B; series mostly up to 100 µM.
Chain of Cell division control protein 42 homolog (Homo sapiens) (P60953 whole entry, looked up): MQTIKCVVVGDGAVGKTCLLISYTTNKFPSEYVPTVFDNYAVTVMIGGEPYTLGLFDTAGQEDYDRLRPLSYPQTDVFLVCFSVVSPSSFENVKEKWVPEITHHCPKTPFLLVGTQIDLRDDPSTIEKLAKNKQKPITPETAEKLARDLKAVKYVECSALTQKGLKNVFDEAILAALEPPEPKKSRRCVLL

Regarding `CC1(C)Cc2c(sc(NC(=S)NC(=O)c3ccc(N=[N+]=[N-])cc3)c2C(=O)O)CO1`, the compound was called inactive.
To `CC1(C)Cc2c(sc(NC(=S)NC(=O)c3cccc(N=[N+]=[N-])c3)c2C(=O)O)CO1` belongs “inactive”.
